Screening results from PubChem BioAssay.
In the library only some 10% were active in any assay of this set; here they are far more common.
JMJD2A Tudor inh: qHTS Assay for Inhibitors of JMJD2A-Tudor Domain; Lysine-specific demethylase 4A (Homo sapiens), O75164; AlphaScreen JMJD2A-Tudor / H3K4me3 peptide binding; Potency, µM (highest dose often 114 µM), for inactives: at the top dose activity change, negative = inhibition, usual class: inhibitors; actives 4.4% (n = 390,000); AID 504339, 2011; note: % is set by controls: 0 for no effect and ±100 for the full control effect; nearly all actives have a fitted effect of over 50% in size
GLS inh: qHTS for Inhibitors of Glutaminase (GLS); actives 0.21% (n = 410,000); Glutaminase kidney isoform, mitochondrial (Homo sapiens), O94925; GLS enzymatic activity, qHTS titration; Potency, µM (series often up to 45.5 µM), for inactives: at the top dose activity change, negative = inhibition, usual class: inhibitors; note: % is set by controls: 0 for no effect and ±100 for the full control effect
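Human kidney-isoform GLS in 45 mM KH2PO4 pH 8.2, 0.02% Tween-20, with compound, started with 1mM L-Glutamine (added stock). Glutamate oxidase/HRP/Amplex red coupled fluorescence read at start and after 30 min at RT.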
BAZ2B inh: qHTS Assay for Inhibitors of BAZ2B. Bromodomain adjacent to zinc finger domain protein 2B (Homo sapiens), Q9UIF8. actives 4.4% (n = 360,000). AlphaScreen BAZ2B-H3K14Ac peptide displacement. Potency, µM (highest dose often 114 µM), without a hit: at the top dose activity change, negative = inhibition, usual class: inhibitors. AID 504333, 2011; note: % is set by controls: 0 for no effect and ±100 for the full control effect; nearly all actives have a fitted effect of over 60% in size
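Compounds, titrated to a top concentration of 110 uM, were incubated 30 min at room temperature with preformed BAZ2B/acetyl-K14 H3 peptide complex (50 nM each). Proximity signal was measured by AlphaScreen after 20 min with beads.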
G9a block: qHTS Assay for Inhibitors of Histone Lysine Methyltransferase G9a. G9a H3K9 monomethylation, AlphaScreen, 2 h. Potency, µM (highest dose often 102 µM), for the others: top-dose activity, negative = inhibition, hits mostly inhibitors. actives 8.8% (n = 350,000). AID 504332, 2011; note: % is set by controls: 0 for no effect and ±100 for the full control effect; nearly all actives have a fitted effect of over 75% in size
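Signal arises when biotinylated H3K9 peptide, once monomethylated, bridges streptavidin donor and antibody-captured acceptor beads. Enzyme at 20 nM was preincubated 15 min with test compounds; peptide 500 nM and SAM 20 uM then reacted for 2 h.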
HP1b binding inh: HTS for Inhibitors of HP1-beta Chromodomain Interactions with Methylated Histone Tails; Potency, µM (series often up to 114 µM), for inactives: at the highest dose activity change, negative = inhibition, actives largely listed as inhibitors; AlphaScreen HP1-beta / biotin-H3K9me3 peptide binding; AID 540317, 2011; Chromobox protein homolog 1 (Homo sapiens), P83916; actives 0.56% (n = 390,000); note: nearly all actives have a fitted effect of over 70% in size
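AlphaScreen: HP1-beta (50 nM) preformed 30 min with biotin-H3(1-18)K9me3 peptide (50 nM) in PBS pH 7.4, 0.01% Tween-20. Compound added for 30 min at RT, then streptavidin donor/nickel chelate acceptor beads (10 ug/mL) for 30 min.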
* hit, by the source's call; ? = inconclusive; / = not tested or not shown; [ ] = remark or other dose. Calls come from the whole dose curve; as a rule, active = well fitted curve in the direction sought with a large enough effect; inconclusive = small, poorly fitted or top-dose-only effect, or another doubt; inactive = no such curve, though single readings can be large; an effect the other way counts as inactive or inconclusive. Potency is the fitted concentration of half-maximal effect.

SMILES | JMJD2A Tudor inh | GLS inh | BAZ2B inh | G9a block | HP1b binding inh
O=C(c1ccccc1)N1CCN(c2ccc(NCc3ccc4c(c3)OCO4)cc2)CC1 | 50.1µM* | 83.9% | 35.5µM* | 5.01µM* | 44.7µM*
COc1ccc(S(=O)(=O)NCCc2ccccc2)cc1 | -5.7% | 1.5% | -2.2% | -4.8%[12.7 µM] | 64.5%
CN1C(=O)/C(=C/c2ccc(C(=O)Nc3ccc(O)cc3C(=O)O)cc2)SC1=S | 44.7µM* | ? | 22.4µM* | 14.2%[0.0925 µM] | 44.7µM*
CNc1ccc(/C=C(\CCC(=O)O)c2nc3ccccc3s2)cc1[N+](=O)[O-] | -17.4% | -22.8% | 44.7µM* | ? | 28.6%
COc1ccc(OC)c(NC(=S)Nc2ccccc2)c1 | -22.7% | 0.5% | -33.3% | -49.4% | 15.6%
CCNc1nc(NC(C)(C)C)nc(N(CC)n2cnnc2)n1 | -12.7% | 4.3% | 1.3% | 22.3%[0.0925 µM] | 10.5%
CCCn1c(N2CCN(C(=O)Nc3ccccc3)CC2)nc2ccccc21 | -1.3% | 5.7% | 1.7% | 10.1% | 29.0%
Cc1nn(CCC(=O)Nc2cccc(C#N)c2)c(C)c1S(=O)(=O)N1CCC(C)CC1 | 4.0% | 7.7% | -4.6% | -1.4%[12.7 µM] | 36.7%
NC(=O)[C@@H]1CCCNc2c(F)cc([N+](=O)[O-])cc2C(=O)N[C@@H](CO)C(=O)N[C@@H](Cc2ccc(O)cc2)C(=O)N1 | -26.9% | 15.9% | -36.7% | ? | 15.2%
CC(C)c1ccc(/C=N/N2CCN(c3ccccn3)CC2)cc1 | -27.6% | 11.3% | -23.4% | ? | 5.9%
CCNC(=O)C1(C)CCN(C(=O)c2cc(F)cc(F)c2)C1 (centres undefined) | / | 17.7% | / | / | /
CC(=O)Nc1ccc(SC(C)C(=O)NC(N)=O)cc1 (centres undefined) | -7.5% | 6.5% | -0.5% | 39.8µM* | 25.7%
Cc1ccc(C(=O)CC(C(=O)O)n2cccn2)cc1 (centres undefined) | -12.6% | 3.6% | 6.5% | 50.1µM* | 34.4%
Nc1nc2ccccc2n1CCOc1ccc(Br)cc1 | -11.3% | 6.9% | ? | / | 30.5%
O=C1/C(=C\c2cc([N+](=O)[O-])ccc2O)SC(=S)N1Cc1ccc(Cl)cc1 | 35.5µM* | 1.3% | 25.1µM* | 20µM* | -22.3%
O=C(CC1C(=O)OCCN1Cc1ccccc1)Nc1cccc(C(F)(F)F)c1 (centres undefined) | -10.4% | 0.6% | -13.0% | -59.7%[59 µM] | 46.7%
Cc1ccc2nc(C)c(C)nc2c1N | -13.5% | 16.4% | 15.0% | -27.7% | 12.8%
O=C(COC(=O)c1n[nH]c2ccccc12)Nc1ccccc1F | -8.2% | 0.1% | / | / | 8.1%
NC(=O)CN(N=Nc1cccc([N+](=O)[O-])c1)c1cccc([N+](=O)[O-])c1 | -10.4% | 5.1% | -17.0% | 4.2% | 12.7%
O=C(CCCN1C(=O)/C(=C\c2cccs2)SC1=S)Nc1cc([N+](=O)[O-])ccc1O | -18.2% | 17.7% | ? | -17.2% | -0.3%
CC1CCCCC1NS(=O)(=O)c1ccc(S(=O)(=O)NCc2ccncc2)cc1 (centres undefined) | -11.5% | 1.5% | ? | 17.8µM* | 26.5%
Cc1ccc2c(C)ccc(O)c2n1 | -7.3% | 12.5% | ? | 3.55µM* | 5.5%
CCN1C(=O)[C@H]2[C@@H](c3ccc(Cl)cc3)N3C(=O)CN(CC4CC4)C(=O)[C@@]3(Cc3ccccc3)[C@H]2C1=O | 1.4% | -2.2% | -25.1% | 70.8µM* | 37.4%
O=C1NCC2=C1C(c1ccc(Br)cc1)Nc1ccccc1N2 (centres undefined) | -30.6% | -0.6% | -2.5% | 44.7µM* | 17.1%
Cc1ccccc1OCCCCCNCCO | -13.7% | -0.1% | 14.7% | -9.1%[59 µM] | 66.4%
SMILES | JMJD2A Tudor inh | GLS inh | BAZ2B inh | G9a block | HP1b binding inh
CCCN(CCC)CC(O)Cn1cc(/C=C/C(=O)c2ccc(C)cc2)c2ccccc21 (centres undefined) | ? | 14.2% | 22.4µM* | -53.7%[59 µM] | -0.8%
COc1ccc(N2CCN(C(c3cccs3)C(C)NC(=O)C(=O)N3CCCC3)CC2)cc1 (centres undefined) | ? | 44.6% | 39.8µM* | 44.7µM* | -3.7%
CCOC(=O)CCc1c(C)c2ccc(OC(C)C(=O)OCC)c(C)c2oc1=O (centres undefined) | 17.8% | 1.6% | 13.6% | 19.7%[59 µM] | 74.5%
CC(C)CCNC(=O)c1cnc2sc(N3CCCCC3)nn2c1=O | 1.0% | -10.6% | 0.8% | 8.4%[59 µM] | 24.8%
O=C(Nc1cc2c3c(c1)C1CCCC1CN3CC1CCCC21)c1ccccc1 (centres undefined) | ? | ? | 28.2µM* | 8.91µM* | ?
CCCCCc1cc(=O)oc2c(C(CCN3CCCC(C)C3)c3cc(OC)c(OC)c(OC)c3)c(OC)cc(OC)c12 (centres undefined) | ? | -12.7% | -30.0% | ? | 5.8%
O=[N+]([O-])c1ccc(N2CCCC2)cc1N1CCCC1 | 44.7µM* | 25.8% | 25.1µM* | -1.4%[12.7 µM] | 15.8µM*
Cc1cc(C)c2c(ccc3ccccc32)n1 | -3.5% | 5.1% | / | / | 36.3%
O=C(Cn1sc2ccccc2c1=O)NC12CC3CC(CC(C3)C1)C2 | 2.82µM* | ? | 11.2µM* | ? | ?
Cc1ccc(S(=O)(=O)N2CCN(C(=O)COC(=O)/C=C/c3ccc(F)cc3)CC2)c(C)c1 | -16.0% | -1.5% | 5.3% | 1.2% | -8.5%
CC(C)n1c(=O)c2c(O)cc(=O)oc2c2ccccc21 | 50.1µM* | -3.4% | -1.8% | -8.9%[0.0925 µM] | 2.0%
Cc1c(NS(=O)(=O)c2cccc(C(=O)N3CCC(C(N)=O)CC3)c2)c(=O)n(-c2ccccc2)n1C | 2.8% | 9.5% | / | / | 12.2%[57 µM]
CCOC(=O)N/N=C/c1ccc(N2CCOCC2)s1 | -24.8% | 25.3% | -3.9% | 39.8µM* | 0.1%
O=C(CCS(=O)(=O)Cc1ccccc1)Nc1nc2c(s1)CCCC2 | -3.1% | 1.0% | 0.9% | -0.9%[12.7 µM] | 30.6%
C/C=C/c1ccc(OCCCCN(C)Cc2ccccc2)c(OC)c1 | 17.8µM* | 4.1% | 50.1µM* | ? | ?
CC(C)OC(=O)C(CC(=O)O)NCc1ccccc1 (centres undefined) | 11.2µM* | 20.0% | -36.1% | ? | ?
O=C(CN1C(=O)NC2(CCCC2)C1=O)OCC(=O)c1cccc(Cl)c1 | -19.7% | 0.1% | 12.0% | 50.1µM* | 4.3%
COc1ccc2c(c1)-c1nc(NC(=O)c3ccc(C)cc3)sc1CC2 | -20.6% | 3.0% | -0.4% | -31.9%[59 µM] | 33.7%
CCOC(=O)CCC(NC(=O)c1cncc(O)c1)C(=O)OCC (centres undefined) | 44.7µM* | -2.1% | ? | ? | 9.4%
O=C(CC(c1ccccc1)c1cc(Cl)ccc1O)N1CCCC1 (centres undefined) | -25.9% | 9.9% | -24.7% | / | 4.5%
CCCNC(=O)CS(=O)(=O)Cc1nc(-c2ccccc2C)oc1C | -15.5% | -8.7% | -0.5% | ? | 14.0%
O=C1NN(c2ccc(Cl)c(Cl)c2)C(=O)/C1=C/c1ccc(-c2ccccc2C(=O)O)o1 | ? | 12.6µM* | 39.8µM* | 39.8µM* | ?
O=C(N=C1c2ccccc2CN1c1cccc(Cl)c1)c1cccnc1 | -0.3% | -7.9% | -8.1% | 50.1µM* | 49.8%
O=C(C1=C(O)C(=O)N(CC2CCCO2)C1c1cccnc1)c1ccco1 (centres undefined) | ? | 12.3% | ? | 39.8µM* | 15.9%
C=CCN1C(=O)/C(=C2/Sc3ccccc3N2CCCS(=O)(=O)O)SC1=S | 6.2%[11.4 µM] | ? | ? | 39.8µM* | ?
